# Target: AMP-activated protein kinase, AMPK (Homo sapiens) (UniProt P54646+O43741+P54619+Q9UGJ0+Q9Y478+Q13131+Q9UGI9)
# Assay: AMP-dependent Kinase enzyme assay. An in vitro enzyme assay that detects ADP turnover that is directly proportional to AMPK activity. This uses naive AMPK that is activated during the assay with MK-8722
# Format: functional
# Parameters: scale not given: direction of the effect not stated beside the values
# Conditions: 30 µM
row,SMILES,Percent Effect [%]
1,Cc1nc(C(NC(=O)CN(C)C(C)C)c2ccccc2F)no1 (stereo not given),-4.35
2,COc1cc(OC)cc(-c2cccc3c2OC(CN)C3)c1 (stereo not given),-5.59
3,O=C(Cc1ccccc1O)NC1CCCN(c2ccccc2F)C1=O (stereo not given),8.51
4,CNC(=O)C1CN(C(=O)Cc2ccc(OC)cc2)Cc2cn(C)nc21 (stereo not given),-3.48
5,CSc1nccc(N2CCC(NCc3ccc4c(c3)OCO4)CC2)n1,15
6,Cn1ccc(NC(=O)CN2CCN(C3CCCC3)C(=O)C2)n1,4.97
7,CC(C)c1nc(C2CCCN2CCOCC2CC2)no1 (stereo not given),7.32
8,Cc1ccccc1SCC(=O)N[C@H]1CC[C@H](n2cnnc2)CC1,1.98
9,c1csc(CN2CCCN(c3ccc(Cn4ccnc4)cn3)CC2)c1,-2.96
10,CCCSCC(=O)NCc1cccc(CN(C)CC)c1,5.85
11,CN(C)C(=O)N1CCCC(C(=O)N(C)Cc2cnc(N)nc2)C1 (stereo not given),-2.52
12,COC1CCCOC12CCN(C(=O)NCc1ccco1)CC2 (stereo not given),13
13,Cc1noc(C)c1CNCC1CNc2ccnn2C1 (stereo not given),-0.962
14,Cc1cc(CN(C)Cc2csc(-c3cccs3)n2)n[nH]1,6.79
15,CNS(=O)(=O)CC(=O)NCc1cc2c(s1)CCCCC2,-1.26
16,Cc1ccc(C(C)NC(=O)N2CCCN(CC(F)F)CC2)s1 (stereo not given),-1.15
17,Cc1ccccc1CNC(=O)CNc1ccc(OC2CCOC2)cc1 (stereo not given),10.2
18,Cc1cc(C)n2c(CNCc3ccc(OC(F)F)cc3)cnc2n1,-12.4
19,CN1CC(C(=O)NCCc2ccc3c(c2)OCCO3)CC1=O (stereo not given),2.3
20,CC(C)Oc1ccccc1CNC(=O)N(C)CC(F)F,1.53

row,SMILES,Percent Effect [%]
1,CC(C)N(Cc1ccccn1)C(=O)CN(C)C(=O)c1cccs1,10.8
2,COCCC(=O)Nc1nc2c(OC)cc(F)cc2s1,-1.47
3,O=C(Cn1cccnc1=O)NCc1cccnc1OCC(F)(F)F,0.146
4,CCn1cc(S(=O)(=O)NCc2ccnc(-n3ccnc3)c2)cn1,-0.563
5,CC(N)C(=O)N1CCC(Oc2cccc(C(F)(F)F)c2)CC1 (stereo not given),-2.71
6,CCC(C)Oc1ccc(CNCCc2c[nH]cn2)cc1Cl (stereo not given),-17.6
7,COc1cccc(-c2n[nH]cc2-c2nc(CN3CCCC3)no2)c1,-4.34
8,NC(=O)CN1CCC(C(=O)NCC(O)c2cccc(F)c2)CC1 (stereo not given),-5.48
9,O=C(Nc1ccccc1OCCc1ccccn1)N1CC[C@@H](O)C1,8.55
10,CCN1CCC(CC(=O)NCCc2nc(N)cc(O)n2)CC1,0.153
11,CCC(O)CNC(=O)c1cc(COc2ccc(OC)cc2Cl)[nH]n1 (stereo not given),2.19
12,Cc1cccc(COc2ccc(C(C)N)cc2)c1 (stereo not given),-5.16
13,O=S(=O)(c1cc(F)ccc1N1CC(n2cccn2)C1)C(F)(F)F,26.5
14,CN1CCN(CCOc2ccc(NC(=O)c3cnc[nH]3)cc2)CC1,0.519
15,CC(C)c1nnc(C2CCN(CC(=O)Nc3cccnc3)CC2)o1,-5.27
16,CCOc1ccccc1-n1c(C2CC(=O)N(C)C2)n[nH]c1=O (stereo not given),7.89
17,CNc1nc(C(=O)N2CCCn3nc(C(=O)N4CCCC4)cc3C2)cs1,10.6
18,O=C(CC1=CSC2=NCCN12)N1CCCC(CCc2cccc(F)c2)C1 (stereo not given),13.4
19,C[C@@H]1CN(C(=O)C2(Cn3cccn3)CC2)CC[C@@]1(O)C1CC1,-6.74
20,CC(c1nc(C2CC2)no1)N1CCc2c(ncn2C)C1 (stereo not given),12
